# Where “and” joins values, the source holds several entries; their conditions need not be identical. Equal values may be shown once. Records with an inconclusive call do not appear. Calls of active or inactive are those of the source. Rule for the calls: active = hit-call score of the fitted dose curve at least 0.9, where 1 is the maximum; inconclusive = response in the unintended direction; inactive = score below 0.9.
# Key:
# [1] = target: human Dopamine Receptor D4.4 (DRD4.4), DRD4 (gene 1815) (UniProt P21917); assay: NVS_GPCR_hDRD4.4: NovaScreen (NVS) G Protein-Coupled Receptor Assay for human Dopamine Receptor D4.4 (DRD4.4) (AID 2283264)
# Method in brief: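 Filter-binding assay with a tritiated or iodinated ligand, cell-free receptor prepared from CHO, 1 hour. Loss of bound radioactivity versus DMSO; single 25 uM duplicate screen, then concentration-response for actives.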
# [2] = target: human Endothelin Receptor Type A (ETA), EDNRA (gene 1909) (UniProt P25101); assay: NVS_GPCR_hETA: NovaScreen (NVS) G Protein-Coupled Receptor Assay for human Endothelin Receptor Type A (ETA) (AID 2283265)
# Method in brief: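 Binding of radioligand to membrane protein extracted from SH-SY5Y cells was read by filtration and scintillation after 3 h. Compounds were screened at 25 uM in duplicate, with hits followed up in singleton concentration series to 50 uM.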
# [3] = target: human Dopamine Receptor D2 (DRD2), DRD2 (gene 1813) (UniProt P14416); assay: NVS_GPCR_hDRD2s: NovaScreen (NVS) G Protein-Coupled Receptor Assay for human Dopamine Receptor D2 (DRD2) (AID 2283266)
# Method in brief: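 Test compound (25 uM, duplicate in the primary screen; concentration series at follow-up) competed with radioligand for human DRD2 in CHO-derived membrane protein. Filter-based scintillation counting was done 1.5 hours after dosing, with loss of signal analysed against DMSO.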
# [4] = target: human Endothelin Receptor Type B (ETB), EDNRB (gene 1910) (UniProt P24530); assay: NVS_GPCR_hETB: NovaScreen (NVS) G Protein-Coupled Receptor Assay for human Endothelin Receptor Type B (ETB) (AID 2283267)
# Method in brief: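 Filter-based scintillation readout of radioligand displacement, 4 h, using membranes from human astrocytoma cells. Actives from a 25 uM duplicate screen were retested in concentration-response (top 50 uM) relative to DMSO baseline.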
# [5] = target: D(1A) dopamine receptor (Homo sapiens) (UniProt P21728); assay: NVS_GPCR_hDRD1: NovaScreen (NVS) G Protein-Coupled Receptor Assay for human Dopamine Receptor D1 (DRD1) (AID 2283269)
# Method in brief: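 HEK293-derived receptor preparation; radioligand competitive displacement; 1 h; filtration + scintillation counting. DMSO = negative control/baseline. Primary: 25 uM, duplicate; secondary: concentration–response for actives.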
# [6] = target: Muscarinic acetylcholine receptor M5 (Homo sapiens) (UniProt P08912); assay: NVS_GPCR_hM5: NovaScreen (NVS) G Protein-Coupled Receptor Assay for human Muscarinic, M5 Receptor (AID 2283275)
# Method in brief: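 Chemicals passing a primary duplicate screen at 25 uM were run as singleton concentration series, maximum 50 uM. Displacement of a specific radioligand from CHO-extracted receptor was read by filter scintillation after 1 h, relative to DMSO.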
# [7] = target: human Neuropeptide Receptor Y1 (NPY1), NPY1R (gene 4886) (UniProt P25929); assay: NVS_GPCR_hNPY1: NovaScreen (NVS) G Protein-Coupled Receptor Assay for human Neuropeptide Receptor Y1 (NPY1) (AID 2283276)
# Method in brief: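 Displacement of specific radioligand from NPY1 receptor of SK-N-MC origin, read by filtration and scintillation after 1 h. Compounds first tested at 25 uM in duplicate, then actives in concentration series; signal loss relative to DMSO.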
# [8] = target: human Neurokinin, NK2 Receptor, TACR2 (gene 6865) (UniProt P21452); assay: NVS_GPCR_hNK2: NovaScreen (NVS) G Protein-Coupled Receptor Assay for human Neurokinin, NK2 Receptor (AID 2283278);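 note: actives reduce bound radioligand signal relative to DMSO baseline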
# Method in brief: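 Filter-based scintillation counting measured radioligand bound to receptor extracted from CHO cells, 4 hours after compound addition. Chemicals screened first at 25 uM in duplicate, with actives retested in concentration series relative to DMSO.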
# [9] = target: human Neurotensin Receptor (NTS), NTSR1 (gene 4923) (UniProt P30989); assay: NVS_GPCR_hNTS: NovaScreen (NVS) G Protein-Coupled Receptor Assay for human Neurotensin Receptor (NTS) (AID 2283279)
# Method in brief: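 Compounds competed with a radiolabelled ligand for binding to CHO-derived human neurotensin receptor; bound signal counted after filtration, 1 h. Screened first at a single concentration of 25 uM in duplicate, then concentration series to 50 uM maximum for actives.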
# [10] = target: human Opioid Receptor Delta 1 (Opiate D1), OPRD1 (gene 4985) (UniProt P41143); assay: NVS_GPCR_hOpiate_D1: NovaScreen (NVS) G Protein-Coupled Receptor Assay for human Opioid Receptor Delta 1 (Opiate D1) (AID 2283280)
# Method in brief: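 Membrane preparations from CHO cells bearing the human receptor were incubated 1 h with test chemical, and bound radioligand was counted after filtration. Actives from 25 uM duplicate screening were retested in concentration-response.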
# [11] = target: human Orphanin, Opioid Related Nociceptin Receptor 1 (ORL1), OPRL1 (gene 4987) (UniProt P41146); assay: NVS_GPCR_hORL1: NovaScreen (NVS) G Protein-Coupled Receptor Assay for human Orphanin, Opioid Related Nociceptin Receptor 1 (ORL1) (AID 2283283)
# Method in brief: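 Cell-free binding using HEK293-derived receptor protein: radioligand displacement measured by filter scintillation 1 hour after dosing. Primary testing at 25 uM in duplicate, followed by singleton concentration series up to 50 uM; DMSO served as negative control.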
# [12] = target: Muscarinic acetylcholine receptor M2 (Homo sapiens) (UniProt P08172); assay: NVS_GPCR_hM2: NovaScreen (NVS) G Protein-Coupled Receptor Assay for human Muscarinic, M2 Receptor (AID 2283273)
# Method in brief: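 Filter-based radiodetection read bound radioligand 1 h after dosing CHO-derived membrane protein. Single-concentration duplicates (25 uM) first, then concentration-response for actives; signal loss versus DMSO scored.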
# [13] = target: human Thromboxane A2 Receptor (TXA2), TBXA2R (gene 6915) (UniProt P21731); assay: NVS_GPCR_hTXA2: NovaScreen (NVS) G Protein-Coupled Receptor Assay for human Thromboxane A2 Receptor (TXA2) (AID 2283282);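 note: actives reduce bound radioligand signal relative to DMSO baseline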
# Method in brief: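 Cell-free radioligand binding on membrane protein from human platelets; radioligand displacement read by filter-based scintillation counting after 1 h. Primary screen in duplicate at 25 uM, actives then run in concentration series; loss of signal versus DMSO.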
# [14] = target: human Histamine 1 Receptor (H1), HRH1 (gene 3269) (UniProt P35367); assay: NVS_GPCR_hH1: NovaScreen (NVS) G Protein-Coupled Receptor Assay for human Histamine 1 Receptor (H1) (AID 2283268)
# Method in brief: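 Filter-based scintillation detection of radioligand binding to human H1, 1 h incubation; chemicals screened in duplicate at 25 uM, then concentration-response; signal loss relative to DMSO taken as activity.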
# [15] = target: human Purinergic Receptor P2Y, P2RY1 (gene 5028) (UniProt P47900); assay: NVS_GPCR_hPY2: NovaScreen (NVS) G Protein-Coupled Receptor Assay for human Purinergic Receptor P2Y (AID 2283281)
# Method in brief: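 Filtration scintillation readout of radioligand displacement on U937 extract, measured 1 h post-dosing. Single 25 uM duplicate screen, then singleton concentration series to 50 uM for chemicals passing threshold; DMSO as baseline.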
# [16] = target: human Vasopressin 1A Receptor (V1A), AVPR1A (gene 552) (UniProt P37288); assay: NVS_GPCR_hV1A: NovaScreen (NVS) G Protein-Coupled Receptor Assay for human Vasopressin 1A Receptor (V1A) (AID 2283284)
# Method in brief: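 Single-concentration duplicate screen at 25 uM, with concentration-response follow-up (top 50 uM) for actives. The assay measured displacement of a radioligand from human platelet-derived receptor after 1.5 h, detected by filtration and scintillation counting.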
# Muscarinic acetylcholine receptor M5 (Homo sapiens), sequence (P08912 whole entry, looked up): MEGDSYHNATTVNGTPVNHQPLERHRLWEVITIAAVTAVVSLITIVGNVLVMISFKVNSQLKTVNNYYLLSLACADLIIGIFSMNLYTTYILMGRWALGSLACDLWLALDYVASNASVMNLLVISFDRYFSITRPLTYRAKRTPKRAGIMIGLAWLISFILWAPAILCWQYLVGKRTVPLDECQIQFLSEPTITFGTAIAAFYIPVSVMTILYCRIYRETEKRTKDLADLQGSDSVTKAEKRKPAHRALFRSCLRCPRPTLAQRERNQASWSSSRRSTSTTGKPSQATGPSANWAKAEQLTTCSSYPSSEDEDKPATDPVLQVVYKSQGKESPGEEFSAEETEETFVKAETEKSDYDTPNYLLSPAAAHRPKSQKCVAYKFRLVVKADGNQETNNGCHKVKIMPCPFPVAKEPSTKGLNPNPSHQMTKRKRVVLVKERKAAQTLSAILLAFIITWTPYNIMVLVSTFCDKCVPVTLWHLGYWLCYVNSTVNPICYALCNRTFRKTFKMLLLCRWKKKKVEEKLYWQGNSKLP
# human Dopamine Receptor D2 (DRD2), DRD2 (gene 1813), sequence (P14416 whole entry, looked up): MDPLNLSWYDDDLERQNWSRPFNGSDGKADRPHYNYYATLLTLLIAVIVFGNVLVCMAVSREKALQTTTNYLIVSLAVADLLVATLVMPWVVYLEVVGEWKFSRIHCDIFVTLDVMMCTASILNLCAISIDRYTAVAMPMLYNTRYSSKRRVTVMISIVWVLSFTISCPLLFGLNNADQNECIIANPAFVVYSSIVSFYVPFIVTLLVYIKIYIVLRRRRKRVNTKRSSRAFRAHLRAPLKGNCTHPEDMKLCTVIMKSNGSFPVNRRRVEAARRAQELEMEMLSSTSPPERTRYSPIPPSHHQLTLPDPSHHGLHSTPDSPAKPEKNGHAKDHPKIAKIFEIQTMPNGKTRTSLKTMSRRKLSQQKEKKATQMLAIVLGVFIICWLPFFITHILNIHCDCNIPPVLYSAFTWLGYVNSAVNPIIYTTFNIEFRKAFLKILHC
# human Neurokinin, NK2 Receptor, TACR2 (gene 6865), sequence (P21452 whole entry, looked up): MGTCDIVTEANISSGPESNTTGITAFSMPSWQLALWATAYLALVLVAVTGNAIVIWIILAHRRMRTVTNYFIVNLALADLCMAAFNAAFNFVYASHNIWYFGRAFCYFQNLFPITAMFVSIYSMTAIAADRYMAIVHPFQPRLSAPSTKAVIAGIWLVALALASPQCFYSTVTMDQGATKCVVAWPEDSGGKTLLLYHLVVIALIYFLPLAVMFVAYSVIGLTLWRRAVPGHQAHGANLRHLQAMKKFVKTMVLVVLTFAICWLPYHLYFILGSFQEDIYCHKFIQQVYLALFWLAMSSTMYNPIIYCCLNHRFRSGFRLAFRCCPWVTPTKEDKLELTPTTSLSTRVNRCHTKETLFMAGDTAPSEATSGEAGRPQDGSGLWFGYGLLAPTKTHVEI
# human Orphanin, Opioid Related Nociceptin Receptor 1 (ORL1), OPRL1 (gene 4987), sequence (P41146 whole entry, looked up): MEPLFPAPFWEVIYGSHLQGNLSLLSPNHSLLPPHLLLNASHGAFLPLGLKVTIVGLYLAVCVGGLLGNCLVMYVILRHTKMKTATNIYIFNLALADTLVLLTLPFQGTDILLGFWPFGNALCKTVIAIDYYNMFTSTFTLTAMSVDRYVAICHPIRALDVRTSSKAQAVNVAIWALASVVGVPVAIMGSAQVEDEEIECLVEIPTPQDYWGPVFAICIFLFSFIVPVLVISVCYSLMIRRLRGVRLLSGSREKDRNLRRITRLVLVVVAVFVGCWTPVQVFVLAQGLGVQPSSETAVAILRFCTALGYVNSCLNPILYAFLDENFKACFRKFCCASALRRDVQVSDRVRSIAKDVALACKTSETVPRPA
# human Histamine 1 Receptor (H1), HRH1 (gene 3269), sequence (P35367 whole entry, looked up): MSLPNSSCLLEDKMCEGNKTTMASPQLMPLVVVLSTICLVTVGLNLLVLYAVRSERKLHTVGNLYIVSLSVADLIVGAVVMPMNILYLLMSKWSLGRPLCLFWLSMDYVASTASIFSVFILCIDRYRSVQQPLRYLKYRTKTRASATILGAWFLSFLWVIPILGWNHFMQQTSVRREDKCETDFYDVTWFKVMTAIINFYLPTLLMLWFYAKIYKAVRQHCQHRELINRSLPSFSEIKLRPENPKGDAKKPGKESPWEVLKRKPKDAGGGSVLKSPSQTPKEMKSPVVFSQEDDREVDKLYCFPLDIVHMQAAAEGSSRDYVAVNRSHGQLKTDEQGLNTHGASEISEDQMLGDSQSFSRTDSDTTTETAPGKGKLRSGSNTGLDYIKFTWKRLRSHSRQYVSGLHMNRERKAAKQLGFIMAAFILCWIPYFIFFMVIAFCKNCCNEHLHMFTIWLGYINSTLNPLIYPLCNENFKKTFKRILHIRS
# human Thromboxane A2 Receptor (TXA2), TBXA2R (gene 6915), sequence (P21731 whole entry, looked up): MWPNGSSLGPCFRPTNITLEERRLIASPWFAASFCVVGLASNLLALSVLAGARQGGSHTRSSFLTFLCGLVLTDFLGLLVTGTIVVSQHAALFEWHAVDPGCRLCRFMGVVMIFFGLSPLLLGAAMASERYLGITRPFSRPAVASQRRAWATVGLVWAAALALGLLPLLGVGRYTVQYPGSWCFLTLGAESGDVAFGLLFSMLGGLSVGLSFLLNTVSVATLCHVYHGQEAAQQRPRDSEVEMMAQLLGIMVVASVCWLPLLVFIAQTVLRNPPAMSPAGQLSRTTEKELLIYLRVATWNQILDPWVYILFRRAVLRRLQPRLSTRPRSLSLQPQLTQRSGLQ
# human Dopamine Receptor D4.4 (DRD4.4), DRD4 (gene 1815), sequence (P21917 whole entry, looked up): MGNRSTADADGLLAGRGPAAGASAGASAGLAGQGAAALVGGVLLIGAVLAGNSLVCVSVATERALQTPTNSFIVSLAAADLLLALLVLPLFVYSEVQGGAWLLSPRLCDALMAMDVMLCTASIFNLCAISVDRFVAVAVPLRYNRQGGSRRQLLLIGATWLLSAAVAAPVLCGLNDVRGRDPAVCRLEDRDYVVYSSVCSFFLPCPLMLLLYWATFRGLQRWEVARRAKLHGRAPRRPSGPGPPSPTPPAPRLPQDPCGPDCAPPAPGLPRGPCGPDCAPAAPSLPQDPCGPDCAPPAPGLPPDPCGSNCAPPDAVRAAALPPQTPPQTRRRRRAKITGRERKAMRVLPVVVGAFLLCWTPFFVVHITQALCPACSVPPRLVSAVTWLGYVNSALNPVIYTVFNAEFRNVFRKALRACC
# Muscarinic acetylcholine receptor M2 (Homo sapiens), sequence (P08172 whole entry, looked up): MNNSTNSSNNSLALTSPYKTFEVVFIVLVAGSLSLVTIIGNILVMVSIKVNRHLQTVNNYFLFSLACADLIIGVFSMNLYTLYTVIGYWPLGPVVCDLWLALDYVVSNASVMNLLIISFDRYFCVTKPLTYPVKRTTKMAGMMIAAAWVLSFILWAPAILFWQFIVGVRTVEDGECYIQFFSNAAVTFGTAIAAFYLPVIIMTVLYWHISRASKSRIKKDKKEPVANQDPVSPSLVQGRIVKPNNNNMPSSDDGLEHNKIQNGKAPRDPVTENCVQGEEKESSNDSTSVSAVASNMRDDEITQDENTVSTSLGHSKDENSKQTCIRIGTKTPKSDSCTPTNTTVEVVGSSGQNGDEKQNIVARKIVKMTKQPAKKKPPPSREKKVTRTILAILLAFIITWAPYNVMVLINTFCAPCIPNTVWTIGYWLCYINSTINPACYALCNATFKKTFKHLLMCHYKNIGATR
# D(1A) dopamine receptor (Homo sapiens), sequence (P21728 whole entry, looked up): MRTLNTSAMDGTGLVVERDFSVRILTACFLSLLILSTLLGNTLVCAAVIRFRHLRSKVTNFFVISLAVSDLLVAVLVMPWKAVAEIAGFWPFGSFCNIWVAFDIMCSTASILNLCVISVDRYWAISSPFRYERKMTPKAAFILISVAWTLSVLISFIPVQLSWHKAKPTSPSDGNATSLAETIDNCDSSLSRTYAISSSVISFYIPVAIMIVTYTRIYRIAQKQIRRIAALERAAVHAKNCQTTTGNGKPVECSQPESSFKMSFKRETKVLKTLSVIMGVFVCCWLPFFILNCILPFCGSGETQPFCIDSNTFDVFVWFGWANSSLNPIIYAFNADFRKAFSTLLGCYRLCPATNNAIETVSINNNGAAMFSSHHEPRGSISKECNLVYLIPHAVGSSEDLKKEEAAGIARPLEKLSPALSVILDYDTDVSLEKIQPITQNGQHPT
# human Endothelin Receptor Type B (ETB), EDNRB (gene 1910), sequence (P24530 whole entry, looked up): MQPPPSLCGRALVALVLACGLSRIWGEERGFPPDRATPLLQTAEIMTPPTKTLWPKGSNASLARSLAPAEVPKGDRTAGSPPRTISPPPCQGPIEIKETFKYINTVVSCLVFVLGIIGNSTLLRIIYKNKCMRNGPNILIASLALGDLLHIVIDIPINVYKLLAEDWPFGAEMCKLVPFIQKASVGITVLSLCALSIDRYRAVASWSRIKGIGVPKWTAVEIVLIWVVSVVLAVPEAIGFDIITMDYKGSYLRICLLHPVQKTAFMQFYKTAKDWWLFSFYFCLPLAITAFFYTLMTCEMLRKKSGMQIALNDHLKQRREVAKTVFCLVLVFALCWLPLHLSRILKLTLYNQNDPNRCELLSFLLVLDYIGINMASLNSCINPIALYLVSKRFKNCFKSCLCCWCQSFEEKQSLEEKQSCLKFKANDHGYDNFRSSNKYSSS
# human Purinergic Receptor P2Y, P2RY1 (gene 5028), sequence (P47900 whole entry, looked up): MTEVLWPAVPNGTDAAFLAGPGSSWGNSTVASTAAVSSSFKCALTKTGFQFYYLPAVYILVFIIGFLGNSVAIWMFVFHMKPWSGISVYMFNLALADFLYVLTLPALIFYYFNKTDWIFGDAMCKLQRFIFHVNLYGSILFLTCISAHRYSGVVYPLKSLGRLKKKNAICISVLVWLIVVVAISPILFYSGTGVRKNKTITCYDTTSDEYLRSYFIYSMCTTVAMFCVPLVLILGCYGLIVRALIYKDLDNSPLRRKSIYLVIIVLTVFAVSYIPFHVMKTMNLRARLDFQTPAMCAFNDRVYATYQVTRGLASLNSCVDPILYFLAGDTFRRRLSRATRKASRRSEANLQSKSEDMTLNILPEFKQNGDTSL
smiles,measurement,setting,value
CCN(CC)CCOc1ccc(C(=C(Cl)c2ccccc2)c2ccccc2)cc1,AC50,[1],17.3 µM (active)
same,AC50,[2],29.1 µM (active)
same,AC50,[3],1.79 µM (active)
same,AC50,[4],32.3 µM (active)
same,AC50,[5],2.28 µM (active)
same,AC50,[6],2.53 µM (active)
same,AC50,[7],31.8 µM (active)
same,AC50,[8],9.71 µM (active)
same,outcome,[9],inactive
same,AC50,[10],9.7 µM (active)
same,AC50,[11],28.9 µM (active) and 7.41 µM (active) and 31.3 µM (active)
NCCOCCOCCN,outcome,[4],inactive
CC(=O)[C@@]1(O)CC[C@H]2[C@@H]3CCC4=CC(=O)CC[C@]4(C)[C@H]3CC[C@@]21C,AC50,[12],0.617 µM (active)
CN(C)C(=O)NC1(c2ccccc2)CCN(CC[C@@]2(c3ccc(F)c(F)c3)CN(C(=O)c3ccccc3)CCO2)CC1,outcome,[3],inactive
same,AC50,[12],9.11 µM (active)
same,AC50,[6],12.8 µM (active)
same,AC50,[8],0.00564 µM (active)
CCCCCCC(CCCCCCCCCCC(=O)OCC(COC(C)=O)OC(C)=O)OC(C)=O (stereo not given),AC50,[13],4.54 µM (active)
O=C(N[C@@H](c1ccccc1)[C@@H]1CCCCN1)c1cccc(C(F)(F)F)c1Cl,outcome,[1],inactive
same,outcome,[3],inactive
same,outcome,[14],inactive
same,AC50,[5],12.1 µM (active)
same,AC50,[6],25 µM (active)
same,AC50,[8],17.8 µM (active)
CC(COCC(C)OC(=O)c1ccccc1)OC(=O)c1ccccc1 (stereo not given),outcome,[15],inactive
S=c1[nH]c2ccccc2s1,outcome,[8],inactive
CCC(C)N(C)C(=O)c1cc2ccccc2c(-c2ccccc2Cl)n1 (stereo not given),AC50,[14],15.9 µM (active)
same,AC50,[8],15.9 µM (active)
same,AC50,[13],1 µM (active)
same,outcome,[16],inactive
